Results taken from PubChem BioAssay (EPA / NIEHS).
The source made the active and inactive calls. How the source made its calls: active means hit-call score of the fitted dose curve at least 0.9, where 1 is the maximum; inactive means score below 0.9.

How the values were obtained:
Details in all cases: mRNA level, 48 h; actives raise or lower the signal
[1] = read-out: Pro-epidermal growth factor (Homo sapiens) (UniProt P01133); test: LTEA_HepaRG_EGF: Life Technologies and Expression Analysis (LTEA) Assay for Epidermal growth factor (EGF) using HepaRG (AID 2283489)
Outline: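 HepaRG cells (~100,000/well, 48 h pre-culture) exposed in duplicate for 48 h in serum-free induction medium to 8 half-log concentrations up to 100 uM in 0.5% DMSO. EGF mRNA by qRT-PCR, normalized to ACTB/GAPDH/POLR2A; bidirectional fit versus DMSO.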

[2] = read-out: Early growth response protein 1 (EGR1) transcription factor, EGR1 (gene 1958); test: LTEA_HepaRG_EGR1: Life Technologies and Expression Analysis (LTEA) Assay for Early growth response protein 1 (EGR1) transcription factor using HepaRG (AID 2283490)
Outline: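 HepaRG, 48 h exposure, 8-pt half-log series from 100 uM, 0.5% DMSO vehicle; EGR1 transcript by TaqMan qRT-PCR (Fluidigm array), housekeeping-normalized; bidirectional fit relative to DMSO baseline.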

[3] = read-out: Ezrin (EZR), EZR (gene 7430); test: LTEA_HepaRG_EZR: Life Technologies and Expression Analysis (LTEA) Assay for Ezrin (EZR) using HepaRG (AID 2283491)
Outline: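 EZR transcript levels came from Fluidigm qRT-PCR and were normalized to three housekeeping genes after 48 h chemical exposure of HepaRG cells. Dosing used an 8-point half-log series with a 100 uM top concentration in 0.5% DMSO, tested in duplicate; both directions were fitted versus vehicle.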

[4] = read-out: Cytochrome P450 3A7 (Homo sapiens) (UniProt P24462); test: LTEA_HepaRG_CYP3A7: Life Technologies and Expression Analysis (LTEA) Assay for CYP3A7 using HepaRG (AID 2283492)
Outline: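 Differentiated HepaRG cells in serum-free induction medium exposed 48 h in duplicate to 8-point half-log series from 100 uM top in 0.5% DMSO. CYP3A7 mRNA by qRT-PCR, normalized to ACTB/GAPDH/POLR2A, bidirectional fit versus DMSO.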

CYP3A5 (gene 1577) = test: LTEA_HepaRG_CYP3A5: Life Technologies and Expression Analysis (LTEA) Assay for CYP3A5 using HepaRG (AID 2283493)
Outline: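 Human HepaRG hepatic cells receive 48 h chemical treatment at eight concentrations (half-log steps from 100 uM) in 0.5% DMSO. Expression of CYP3A5 is quantified by Fluidigm qRT-PCR and normalized to three reference genes.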

[5] = read-out: Fatty Acid-Binding Protein 1 (FABP1), FABP1 (gene 2168); test: LTEA_HepaRG_FABP1: Life Technologies and Expression Analysis (LTEA) Assay for Fatty Acid-Binding Protein 1 (FABP1) using HepaRG (AID 2283494)
Outline: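 qRT-PCR readout of FABP1 transcript (normalized to three housekeeping genes) after 48 h chemical exposure of HepaRG cells; eight concentrations, half-log steps, max 100 uM, 0.5% DMSO vehicle; gain or loss fitted relative to DMSO baseline.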

[6] = read-out: Cytochrome P450 4A22 (Homo sapiens) (UniProt Q5TCH4); test: LTEA_HepaRG_CYP4A22: Life Technologies and Expression Analysis (LTEA) Assay for Cytochrome P450 4A22 (CYP4A22) using HepaRG (AID 2283495)
Outline: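 Differentiated HepaRG cells in serum-free induction medium exposed 48 h in duplicate to eight half-log concentrations up to 100 uM in 0.5% DMSO. CYP4A22 mRNA quantified by TaqMan qRT-PCR, normalized to ACTB, GAPDH and POLR2A; bidirectional fit versus DMSO.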

[7] = read-out: Cytochrome P450 7A1 (Homo sapiens) (UniProt P22680); test: LTEA_HepaRG_CYP7A1: Life Technologies and Expression Analysis (LTEA) Assay for Cytochrome P450 7A1 (CYP7A1) using HepaRG (AID 2283496)
Outline: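 HepaRG, 48 h exposure, 8-pt half-log series from 100 uM, 0.5% DMSO vehicle, duplicates. Readout: TaqMan qRT-PCR mRNA vs three housekeeping genes; bidirectional curve fit against DMSO baseline.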

[8] = read-out: Glutathione S-Transferase (GSTA2), GSTA2 (gene 2939); test: LTEA_HepaRG_GSTA2: Life Technologies and Expression Analysis (LTEA) Assay for Glutathione S-Transferase (GSTA2) using HepaRG (AID 2283497)
Outline: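 qRT-PCR readout of GSTA2 transcript, normalized to three housekeeping genes, fitted bidirectionally against 0.5% DMSO baseline. Differentiated HepaRG cells received compound for 48 h at 8 concentrations (top 100 uM, half-log steps).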

[9] = read-out: Glutamate-cysteine ligase catalytic (GCLC), GCLC (gene 2729); test: LTEA_HepaRG_GCLC: Life Technologies and Expression Analysis (LTEA) Assay for Glutamate-cysteine ligase catalytic (GCLC) using HepaRG (AID 2283498)
Outline: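 HepaRG, 48 h exposure, 8-pt half-log series from 100 uM, 0.5% DMSO vehicle; TaqMan qRT-PCR for GCLC mRNA, housekeeping-normalized; bidirectional curve fit vs DMSO baseline.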

[10] = read-out: Glutamate-cysteine ligase regulatory (GCLM), GCLM (gene 2730); test: LTEA_HepaRG_GCLM: Life Technologies and Expression Analysis (LTEA) Assay for Glutamate-cysteine ligase regulatory (GCLM) using HepaRG (AID 2283500)
Outline: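 Endpoint is GCLM transcript level by qRT-PCR, normalized to three housekeeping genes, after 48 h chemical exposure of human HepaRG cells (0.5% DMSO vehicle, top 100 uM, half-log dilutions). Fitting was bidirectional relative to DMSO.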

[11] = read-out: Glutathione S-transferase M3 (GSTM3), GSTM3 (gene 2947); test: LTEA_HepaRG_GSTM3: Life Technologies and Expression Analysis (LTEA) Assay for Glutathione S-transferase M3 (GSTM3) using HepaRG (AID 2283501)
Outline: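 Differentiated human HepaRG cells were exposed in duplicate for 48 h in serum-free induction medium, 8 points from 100 uM top in half-log steps, 0.5% DMSO. GSTM3 mRNA was measured by TaqMan qRT-PCR, normalized to ACTB, GAPDH and POLR2A; bidirectional fit versus DMSO.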

[12] = read-out: Heat shock 70 kDa protein 1 (HSPA1A), gene 3303; test: LTEA_HepaRG_HSPA1A: Life Technologies and Expression Analysis (LTEA) Assay for Heat shock 70 kDa protein 1 (HSPA1A) using HepaRG (AID 2283502)
Outline: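 Cells were plated and cultured for 48 h, then switched to serum-free induction medium. Chemicals were added at eight half-log concentrations up to 100 uM for 48 h. RNA was then isolated and HSPA1A measured by qRT-PCR with bidirectional curve fitting against DMSO.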

[13] = read-out: Hypoxia-inducible factor 1-alpha (Homo sapiens) (UniProt Q16665); test: LTEA_HepaRG_HIF1A: Life Technologies and Expression Analysis (LTEA) Assay for Hypoxia-inducible factor 1 (HIF1A) Trancription factor using HepaRG (AID 2283503)
Outline: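 HIF1A transcript level read by qRT-PCR (ACTB, GAPDH, POLR2A normalization) after 48 h chemical exposure of HepaRG cultures. Eight half-log concentrations, top 100 uM, 0.5% DMSO vehicle, duplicates; bidirectional curve fit against DMSO baseline.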

[14] = read-out: 3-Hydroxy-3-Methylglutaryl-CoA Synthase 2 (HMGCS2), HMGCS2 (gene 3158); test: LTEA_HepaRG_HMGCS2: Life Technologies and Expression Analysis (LTEA) Assay for 3-Hydroxy-3-Methylglutaryl-CoA Synthase 2 (HMGCS2) using HepaRG (AID 2283504)
Outline: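 Human HepaRG cells in serum-free induction medium were exposed in duplicate for 48 h to 8-point half-log series from 100 uM top in 0.5% DMSO. HMGCS2 mRNA measured by TaqMan qRT-PCR, normalised to ACTB, GAPDH, POLR2A; bidirectional fit versus DMSO.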

[15] = read-out: Insulin Like Growth Factor 1 (IGF1), IGF1 (gene 3479); test: LTEA_HepaRG_IGF1: Life Technologies and Expression Analysis (LTEA) Assay for Insulin Like Growth Factor 1 (IGF1) using HepaRG (AID 2283506)
Outline: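 Cells are thawed, plated and cultured 48 h, then exposed in duplicate to chemical (highest 100 uM, half-log steps, 0.5% DMSO) for another 48 h. Total RNA is analysed by Fluidigm qRT-PCR for IGF1 expression relative to vehicle.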

[16] = read-out: Intercellular Adhesion Molecule 1 (ICAM1), ICAM1 (gene 3383); test: LTEA_HepaRG_ICAM1: Life Technologies and Expression Analysis (LTEA) Assay for Intercellular Adhesion Molecule 1 (ICAM1) using HepaRG (AID 2283507)
Outline: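 Differentiated human HepaRG cells in serum-free induction medium exposed 48 h in duplicate to 8 half-log concentrations (top 100 uM, 0.5% DMSO). ICAM1 mRNA quantified by TaqMan qRT-PCR, normalized to ACTB, GAPDH and POLR2A; bidirectional fitting versus DMSO.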

[17] = read-out: Insulin-like growth factor-binding protein 1 (IGFBP1), IGFBP1 (gene 3484); test: LTEA_HepaRG_IGFBP1: Life Technologies and Expression Analysis (LTEA) Assay for Insulin-like growth factor-binding protein 1 (IGFBP1) using HepaRG (AID 2283508)
Outline: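 HepaRG cells, plated 48 h then switched to serum-free induction medium, exposed in duplicate for 48 h to 8-point half-log series from 100 uM in 0.5% DMSO. mRNA measured by qRT-PCR, normalized to ACTB/GAPDH/POLR2A; bidirectional fit versus DMSO.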

[18] = read-out: growth arrest and DNA damage 45 (GADD45G), GADD45G (gene 10912); test: LTEA_HepaRG_GADD45G: Life Technologies and Expression Analysis (LTEA) Assay for growth arrest and DNA damage 45 (GADD45G) using HepaRG (AID 2283499)
Outline: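 Differentiated human HepaRG cells, 48 h post-plating, exposed 48 h in serum-free induction medium to 8 half-log concentrations (top 100 uM, 0.5% DMSO) in duplicate. GADD45G mRNA measured by Fluidigm TaqMan qRT-PCR, normalized to ACTB, GAPDH, POLR2A; bidirectional fit versus DMSO.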

HGF (gene 3082) = test: LTEA_HepaRG_HGF: Life Technologies and Expression Analysis (LTEA) Assay for Hepatocyte Growth Facto (HGF) using HepaRG (AID 2283505)
Outline: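 Differentiated HepaRG cells in serum-free induction medium exposed 48 h in duplicate, 8 half-log concentrations from 100 uM in 0.5% DMSO. HGF mRNA by qRT-PCR, normalised to ACTB, GAPDH, POLR2A; bidirectional fitting.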

Measured: outcome

Chain of Hypoxia-inducible factor 1-alpha (Homo sapiens) (Q16665 whole entry, looked up): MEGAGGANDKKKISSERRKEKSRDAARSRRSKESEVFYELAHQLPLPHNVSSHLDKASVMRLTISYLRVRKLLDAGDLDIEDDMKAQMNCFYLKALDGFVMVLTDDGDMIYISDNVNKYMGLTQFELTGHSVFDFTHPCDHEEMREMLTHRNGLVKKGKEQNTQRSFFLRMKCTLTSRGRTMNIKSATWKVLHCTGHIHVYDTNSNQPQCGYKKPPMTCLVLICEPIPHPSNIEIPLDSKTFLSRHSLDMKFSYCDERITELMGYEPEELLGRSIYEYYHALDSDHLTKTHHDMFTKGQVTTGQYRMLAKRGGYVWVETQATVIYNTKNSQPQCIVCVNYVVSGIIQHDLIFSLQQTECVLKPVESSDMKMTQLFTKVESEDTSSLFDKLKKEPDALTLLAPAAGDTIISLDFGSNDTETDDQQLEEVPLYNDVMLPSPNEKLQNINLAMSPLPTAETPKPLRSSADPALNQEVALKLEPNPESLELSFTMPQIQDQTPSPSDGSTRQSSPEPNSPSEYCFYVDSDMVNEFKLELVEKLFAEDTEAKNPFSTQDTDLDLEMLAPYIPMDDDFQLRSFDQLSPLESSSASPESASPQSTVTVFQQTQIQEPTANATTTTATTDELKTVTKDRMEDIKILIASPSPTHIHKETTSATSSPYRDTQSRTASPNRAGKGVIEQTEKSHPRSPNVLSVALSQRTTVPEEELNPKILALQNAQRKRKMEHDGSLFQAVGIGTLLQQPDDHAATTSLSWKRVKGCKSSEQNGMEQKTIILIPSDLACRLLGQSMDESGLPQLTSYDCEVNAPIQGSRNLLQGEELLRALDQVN
Chain of Cytochrome P450 3A7 (Homo sapiens) (P24462 whole entry, looked up): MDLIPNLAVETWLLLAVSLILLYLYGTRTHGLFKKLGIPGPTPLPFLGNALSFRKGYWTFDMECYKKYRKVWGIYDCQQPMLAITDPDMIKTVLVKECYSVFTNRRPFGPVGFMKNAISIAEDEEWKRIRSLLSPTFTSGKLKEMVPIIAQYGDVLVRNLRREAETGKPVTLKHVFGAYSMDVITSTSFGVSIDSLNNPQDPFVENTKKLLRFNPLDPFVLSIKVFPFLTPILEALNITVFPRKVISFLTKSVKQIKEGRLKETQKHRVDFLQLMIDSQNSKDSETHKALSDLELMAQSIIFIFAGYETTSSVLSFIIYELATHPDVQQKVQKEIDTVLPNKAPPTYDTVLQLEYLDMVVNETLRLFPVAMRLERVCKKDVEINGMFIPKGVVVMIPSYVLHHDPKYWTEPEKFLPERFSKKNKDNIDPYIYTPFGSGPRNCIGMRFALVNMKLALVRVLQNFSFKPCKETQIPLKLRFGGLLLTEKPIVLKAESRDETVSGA

CCCCCCCCCCCCCCCCCC(=O)O
not listed: [18] | HGF (gene 3082)
inactive: all other assays above

COc1cc(C=O)ccc1O
not listed: [18] | HGF (gene 3082)
inactive: all other assays above

O=[N+]([O-])C(CO)(CO)CO
not listed: [12] | [16] | HGF (gene 3082)
inactive: all other assays above

Cc1ccccc1Cl
not listed: [2]
inactive: all other assays above
